# In the library only some 1.1% were active in any assay of this set; here they are far more common.
# AGP1-GFP MLPCN – alters AGP1-GFP fluorescence in TOR pathway yeast screen; S. cerevisiae AGP1-GFP multiplex flow cytometry, 3 h; GFP as percent of DMSO wells; GFP response vs DMSO, % at 10 µM; 320,000 tested, 0.02% active;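 active = GFP response relative to DMSO above a set limit, near screen average plus 3 SD, cut at about 150% in these data; inconclusive = fewer than 70 cells counted for the yeast strain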;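 note: median GFP channel fluorescence of the gated AGP1 strain per well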
# MEP2 TOR yeast – alters MEP2-GFP fluorescence in TOR pathway yeast screen | 330,000 tested, 0.51% active | S. cerevisiae MEP2-GFP strain, flow cytometry GFP, 3 h; 100% = DMSO control level | AID 2016 | GFP response vs DMSO, % at 10 µM;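 active = GFP response versus DMSO above a set limit, roughly screen mean plus 3 SD, cut at about 180% in these data; inconclusive = fewer than 70 cells counted for a yeast strain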;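 note: median GFP fluorescence of the barcode-gated MEP2-GFP cells per well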
# VLA-4 inh – inhibition in a human VLA-4 binding assay; P13612; VLA-4 expressing cells, ligand binding flow cytometry; inhibition, % (about 7 µM as worked out from the volumes in the protocol); 330,000 tested, 0.2% active; AID 2557; in the data active = inhibition above about 50%
# Target sequence (P13612 whole entry, looked up): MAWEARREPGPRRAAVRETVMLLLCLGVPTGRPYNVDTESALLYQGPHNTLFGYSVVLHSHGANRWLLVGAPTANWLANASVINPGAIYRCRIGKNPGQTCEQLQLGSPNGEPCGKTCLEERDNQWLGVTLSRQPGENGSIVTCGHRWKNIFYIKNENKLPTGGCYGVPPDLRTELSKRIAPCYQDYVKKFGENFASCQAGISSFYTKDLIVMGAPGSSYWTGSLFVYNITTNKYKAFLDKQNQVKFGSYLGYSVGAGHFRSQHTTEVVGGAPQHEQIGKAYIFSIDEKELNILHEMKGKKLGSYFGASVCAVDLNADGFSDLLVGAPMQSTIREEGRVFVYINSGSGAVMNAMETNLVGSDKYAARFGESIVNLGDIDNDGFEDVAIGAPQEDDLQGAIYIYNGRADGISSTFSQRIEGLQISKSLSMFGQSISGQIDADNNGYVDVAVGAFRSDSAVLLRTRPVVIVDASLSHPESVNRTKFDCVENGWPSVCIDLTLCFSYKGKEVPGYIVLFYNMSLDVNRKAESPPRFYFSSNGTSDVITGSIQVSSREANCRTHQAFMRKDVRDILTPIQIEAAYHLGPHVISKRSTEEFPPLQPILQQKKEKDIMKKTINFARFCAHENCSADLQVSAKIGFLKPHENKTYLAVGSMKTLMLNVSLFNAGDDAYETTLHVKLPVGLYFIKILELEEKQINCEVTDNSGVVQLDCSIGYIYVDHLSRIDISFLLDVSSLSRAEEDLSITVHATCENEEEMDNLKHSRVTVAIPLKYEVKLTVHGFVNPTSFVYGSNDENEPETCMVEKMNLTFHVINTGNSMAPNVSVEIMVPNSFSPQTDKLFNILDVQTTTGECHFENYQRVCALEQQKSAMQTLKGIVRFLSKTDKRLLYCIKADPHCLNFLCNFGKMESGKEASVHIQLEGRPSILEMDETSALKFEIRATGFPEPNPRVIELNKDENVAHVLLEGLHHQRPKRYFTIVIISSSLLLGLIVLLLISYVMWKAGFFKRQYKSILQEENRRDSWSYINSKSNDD
# CIT2-GFP yeast – alters CIT2-GFP fluorescence in TOR pathway yeast screen | GFP response vs DMSO, % at 10 µM | AID 2029 | S. cerevisiae CIT2-GFP strain, flow cytometry, 3 h; 100 means same as DMSO wells | 320,000 tested, 0.065% active;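 active = GFP response relative to DMSO above a set limit, near the screen mean plus 3 SD, cut at about 150% in these data; inconclusive = Fewer than 70 cells measured for a yeast strain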;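 note: ratio of well median GFP fluorescence to mean of DMSO wells on the plate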
# LAP4-GFP MLPCN – alters LAP4-GFP fluorescence in TOR pathway yeast screen; S. cerevisiae LAP4-GFP multiplex, flow cytometry GFP, 3 h; median GFP as percent of DMSO wells; GFP response vs DMSO, % at 10 µM; 320,000 tested, 0.34% active;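 active = GFP response vs DMSO above a set limit, about the screen mean plus 3 SD, cut at about 150% in these data; inconclusive = under 70 cell events counted for the yeast strain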
# RPL19A-GFP yeast – yeast TOR pathway RPL19A-GFP modulation | S. cerevisiae RPL19A-GFP strain, flow cytometry, 3 h; hits give low values | AID 2025 | 330,000 tested, 0.3% active | percent response vs DMSO, % at 10 µM;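 active = percent response vs DMSO below 50%; inconclusive = fewer than 70 events counted for the yeast strain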;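 note: median channel GFP fluorescence of the barcoded RPL19A-GFP strain; ratio of sample median GFP to plate DMSO average so 100% = DMSO; lower means less RPL19A-GFP as with rapamycin TOR inhibition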
# Numbers without * were called inactive; i = inactive; u = inconclusive; x = no result shown; + = active, no number; [ ] = remark or other dose.
SMILES,AGP1-GFP MLPCN,MEP2 TOR yeast,VLA-4 inh,CIT2-GFP yeast,LAP4-GFP MLPCN,RPL19A-GFP yeast
CCCCCn1c(CNC(=O)COC)nc2ccccc21,u,191*[may fluoresce violet],14,u,66,20*[may fluoresce violet]
Cc1ccc(CN2CC(C(=O)NNC(=O)c3ccc(F)cc3)CC2=O)cc1 (stereo not drawn),105,104,13,104,103,106
c1ccc(Cn2c(CNc3nc4ccccc4n3CCN3CCCCC3)nc3ccccc32)cc1,x,240*[may fluoresce violet],5,u,89,51
COc1ccc(N2CCN(c3nc4c(C)cccn4c(=O)c3/C=C(\C#N)C(N)=O)CC2)cc1,17,195*,-6,105,80,68
Nc1ccccc1C(=O)NNC(=O)C(=O)/C=C(\O)c1ccccc1,99,95,2,107,100,96
Cc1cccc(C2=NC(C(F)(F)F)(C(F)(F)F)c3c(n(-c4ccc(F)cc4)c(=O)[nH]c3=O)N2)c1,u,222*[may fluoresce violet],6,u,94,59
CC1CCC(NC(=O)CN2C(=O)c3ccccc3S2(=O)=O)CC1 (stereo not drawn),83,97,22,84,87,99
COc1ccc2nc(C)cc(SCC(=O)NNC(=O)COc3ccccc3)c2c1,106,109,1,111,85,102
O=C(CSc1nc2nn(-c3ccccc3)c(=O)c-2c2n1CCCCC2)c1ccc(OC(F)F)cc1,96,89,6,88,92,88
CC(Oc1ccccc1)C(=O)N=C1SC2CS(=O)(=O)CC2N1Cc1ccccc1 (stereo not drawn),83,86,-2,94,80,87
COc1ccc(C(c2nnnn2CC2CCCO2)N2CCN(c3ccccc3)CC2)cc1 (stereo not drawn),31,242*[may fluoresce violet],4,u,93,x
Cc1cc(Nc2ccccc2)nc(NCc2ccccc2)n1,98,107,-2,112,92,102
O=C(O)CSc1nnc(-c2ccncc2)n1CCc1ccccc1,108,192*,11,136,150*,103
CC1CCCCC1NC(=O)CCCn1c(=S)[nH]c2ccsc2c1=O (stereo not drawn),101,93,3,92,101,90
CC(=O)NCCn1c(SCC(=O)NCCC2=CCCCC2)nc2ccccc2c1=O,22,232*[may fluoresce violet],8,u,91,35*[may fluoresce violet]
Cc1cccc(N2CC(C(=O)NCc3ccco3)CC2=O)c1C (stereo not drawn),95,98,1,104,97,93
COc1cc(/C=C2\C(=N)N3N=C(S(C)(=O)=O)SC3=NC2=O)ccc1OS(=O)(=O)c1ccccc1,u,142,1,u,80,18*[may fluoresce violet]
O=C(Nc1cccc(S(=O)(=O)N2CCCCC2)c1)c1cc([N+](=O)[O-])ccc1N1CCOCC1,99,105,0,99,102,100
O=C1CN(C(=O)N[C@@H](Cc2ccccc2)C(=O)N[C@H](Cc2ccccc2)C(=O)O)c2ccccc2N1,u,242*[may fluoresce violet],7,u,86,14*[may fluoresce violet]
Cc1ccc(C2C(C#N)=C(N)Oc3cc(N)ccc32)cc1 (stereo not drawn),96,104,-26,102,92,103
O=C(Nc1c2c(nn1-c1ccc([N+](=O)[O-])cc1)CS(=O)(=O)C2)C1CC1,17,127,11,u,83,40*[may fluoresce violet]
CCc1ccc(C(=O)Cn2ncc(Cl)c(Cl)c2=O)cc1,x,196*[may fluoresce violet],10,u,83,53
COc1ccc(C(=O)C(C)OC(=O)c2nc3nccc(C)n3n2)cc1 (stereo not drawn),106,101,7,99,106,100
CCN(c1ccc(NC(=O)CSCc2c(C)noc2C)cc1)C(C)C,101,96,-27,98,89,97
CCn1c(CNc2ccc(C(=O)O)cc2)nc2ccccc21,85,99,46,81,79,115
SMILES,AGP1-GFP MLPCN,MEP2 TOR yeast,VLA-4 inh,CIT2-GFP yeast,LAP4-GFP MLPCN,RPL19A-GFP yeast
CCOC(=O)Cc1csc(NC(=O)CSc2nnc(-c3ccc(C)cc3)o2)n1,110,206*,-5,145,163*,103
CC(C)c1ccc(N(CC(=O)NC(C)(C)C)C(=O)CCC(=O)Nc2nccs2)cc1,101,101,-1,102,98,104
NS(=O)(=O)c1cc(C(=O)OCC(=O)Nc2ccccc2[N+](=O)[O-])ccc1Cl,97,93,-20,104,94,106
O=C(NCC(=O)N1CCCC1)c1cccs1,120,174,6,145,152*,111
Cc1cc(C)n(-c2ccc(NC(=O)C3CCN(Cc4ccccn4)CC3)cc2)n1,97,95,1,94,90,101
Cc1ccc(S(=O)(=O)c2cc3c(=O)n4ccccc4nc3n(CCc3ccccc3)c2=N)cc1,u,217*[may fluoresce violet],-9,u,85,43*[may fluoresce violet]
CC1CCN(S(=O)(=O)c2cccc(C(=O)N3CCN(c4ccc(F)cc4)CC3)c2)CC1,112,103,1,107,112,111
COc1ccc(NC(=O)c2ccc(-c3ccc([N+](=O)[O-])cc3)o2)cc1,100,101,1,90,111,95
CCOc1ccc(C(=O)C(C)OC(=O)Cn2c(C)csc2=O)cc1 (stereo not drawn),109,98,5,95,126,107
CC1CCCN(C(=O)c2cc3ccccc3cc2O)C1 (stereo not drawn),100,92,-2,103,95,94
CCN=C1S/C(=C\c2ccc(N3CCOCC3)cc2C)C(=O)N1CC,104,106,1,110,97,109
COc1ccc(C(=O)Nc2ccc(O)c3ccccc23)cc1,103,97,1,96,107,90
COc1ccc(/C=N/Nc2nc(-c3cccnc3)nc3ccccc23)cc1OC,87,116,-27,107,185*,53
Cc1cccc(N(C(=O)Cc2cccs2)C(C(=O)NC2CCCC2)c2ccncc2)c1 (stereo not drawn),u,438*[may fluoresce violet],-2,u,83,50
O=C(c1ccccc1)c1ccc2nc(-c3ccco3)c(-c3ccco3)nc2c1,19,184*[may fluoresce violet],8,u,134,91
O=C(N=C1SC2CS(=O)(=O)CC2N1c1cccc(Cl)c1Cl)C1CC1 (stereo not drawn),100,98,6,100,96,99
CC(=O)OCC1=C(C(=O)O)N2C(=O)[C@@H](NC(=O)Cc3cccs3)[C@H]2SC1,u,329*[may fluoresce violet],18,u,113,16*[may fluoresce violet]
O=C(O)c1cc(O)c2c(c1)[C@@H]([C@H]1c3cc(C(=O)O)cc(O)c3C(=O)c3c(O[C@@H]4O[C@H](CO)[C@@H](O)[C@H](O)[C@H]4O)cccc31)c1cccc(OC3O[C@H](CO)[C@@H](O)[C@H](O)[C@H]3O)c1C2=O (stereo partly drawn),89,99,57*,80,107,97
N#C/C(=C\c1ccc([N+](=O)[O-])o1)c1nc2ccccc2[nH]1,110,+[may fluoresce violet],i,u,704*[may fluoresce violet],189
CC1=NN(S(=O)(=O)c2ccc(Cl)cc2Cl)C(=O)c2ccccc2O1,94,101,10,98,102,104
COc1cc(C(=O)NCC2CCCO2)cc(Br)c1OCc1ccccc1 (stereo not drawn),95,89,17,89,90,97
COC(=O)c1sccc1-n1cccc1C(=O)C(=O)N1CCCC1,24,184*[may fluoresce violet],-11,u,86,62
Cc1cccc(CSc2cccc3cccnc23)c1,85,102,-8,89,164*,93
